Substitutions are numbered along the chain they refer to.

Holding throughout (assay): yeast three-hybrid, YBZ-1, SC-Leu-His + 0.5 mM 3-AT, 4 days
Conditions in all cases: tags: N-Gal4 AD-HA kept; label: inside an RPR1-promoter hybrid RNA with tandem MS2 sites; ssRNA

The target of one assay is PUM1 PUF domain R4-TPS (Homo sapiens, UniProt Q14671 828-1176, N971T;H972P;Q975S). In short, it runs like this: (§1)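 Pumilio-1 PUF domain libraries, randomized (NNK) at the three base-contacting residues of each repeat, were co-expressed with matching RNA elements from a centromeric plasmid in strain YBZ-1 (LexA–MS2 coat fusion, HIS3 reporter). Transformants were plated on SC-Leu (input) and SC-Leu-His + 0.5 mM 3-AT (selection) for four days, and repeat regions were PCR-amplified and Illumina-sequenced. The interaction score is the log2 change in variant frequency from input to selection, with pseudocount 1 where absent.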

A further assay addresses PUM1 PUF domain R4-SNG (Homo sapiens, UniProt Q14671 828-1176, N971S;H972N;Q975G). In short, it runs like this:
as §1

The next assay addresses PUM1 PUF domain R8-RWI (Homo sapiens, UniProt Q14671 828-1176, N1122R;Y1123W;Q1126I). In short, it runs like this:
as §1

Another assay deals with T1, PUM1 PUF domain R6-HHS (Homo sapiens, UniProt Q14671 828-1176, N1043H;Y1044H;Q1047S).
T1 sequence: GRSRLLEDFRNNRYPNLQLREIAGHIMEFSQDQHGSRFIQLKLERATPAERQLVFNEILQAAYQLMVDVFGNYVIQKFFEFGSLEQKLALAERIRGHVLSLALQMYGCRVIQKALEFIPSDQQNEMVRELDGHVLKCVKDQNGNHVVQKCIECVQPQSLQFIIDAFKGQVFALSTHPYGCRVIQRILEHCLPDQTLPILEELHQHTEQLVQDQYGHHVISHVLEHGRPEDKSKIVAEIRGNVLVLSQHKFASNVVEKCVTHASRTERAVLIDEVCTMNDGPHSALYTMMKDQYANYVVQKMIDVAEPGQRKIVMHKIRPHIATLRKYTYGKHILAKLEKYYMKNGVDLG
In short, it runs like this: as §1

Another assay concerns the target T2, PUM1 PUF domain R6-NFW (Homo sapiens, UniProt Q14671 828-1176, Y1044F;Q1047W).
T2 sequence: T1 sequence with H216N, H217F, S220W
In short, it runs like this:
as §1

The target of the next assay is PUM1 PUF domain R3-GFW (Homo sapiens, UniProt Q14671 828-1176, C935G;R936F;Q939W). In short, it runs like this:
as §1

The target in the next assay is PUM1 PUF domain R8-HYN (Homo sapiens, UniProt Q14671 828-1176, N1122H;Q1126N). In short, it runs like this:
as §1

A further assay deals with PUM1 PUF domain R5-RQG (Homo sapiens, UniProt Q14671 828-1176, C1007R;R1008Q;Q1011G). In short, it runs like this:
as §1

Another assay addresses PUM1 PUF domain R1-KIL (Homo sapiens, UniProt Q14671 828-1176, S863K;R864I;Q867L). In short, it runs like this: as §1
The next assay addresses PUM1 PUF domain R5-RCC (Homo sapiens, UniProt Q14671 828-1176, C1007R;R1008C;Q1011C). In short, it runs like this:
as §1

As for “GGCUAGAACUAGUGGAUCCCCCGGCGCCCGGCGGCUCGAGCCCGGGUAAGUGUACAUAGUCUGCAUGCCGCCGGGCGCCAUGCCUGCAGGUCGACUCUAGAAAACAUG”, the binding signal with PUM1 PUF domain R4-TPS is 4.18 log2 enrichment (interaction score).

As for “GGCUAGAACUAGUGGAUCCCCCGGCGCCCGGCGGCUCGAGCCCGGGUAAGUGUAUAUAGUCUGCAUGCCGCCGGGCGCCAUGCCUGCAGGUCGACUCUAGAAAACAUG”, the binding signal with PUM1 PUF domain R4-SNG is 3.22 log2 enrichment (interaction score).

For “GGCUAGAACUAGUGGAUCCCCCGGCGCCCGGCGGCUCGAGCCCGGGUAAGCGUAAAUAGUCUGCAUGCCGCCGGGCGCCAUGCCUGCAGGUCGACUCUAGAAAACAUG”, the binding signal with PUM1 PUF domain R8-RWI is 5.86 log2 enrichment (interaction score).

On to “GGCUAGAACUAGUGGAUCCCCCGGCGCCCGGCGGCUCGAGCCCGGGUAAGUGUAAAUAGUCUGCAUGCCGCCGGGCGCCAUGCCUGCAGGUCGACUCUAGAAAACAUG”, for which the binding signal with PUM1 PUF domain R6-HHS was 4.38 log2 enrichment (interaction score); with PUM1 PUF domain R6-NFW, 2.25 log2 enrichment (interaction score); with PUM1 PUF domain R3-GFW, 5.77 log2 enrichment (interaction score); with PUM1 PUF domain R8-HYN it was 2.92 log2 enrichment (interaction score); in the assay with PUM1 PUF domain R4-SNG, 1.17 log2 enrichment (interaction score); with PUM1 PUF domain R4-TPS it was 3 log2 enrichment (interaction score). Also, the binding signal with PUM1 PUF domain R5-RQG is 0.8 log2 enrichment (interaction score).

Turning to “GGCUAGAACUAGUGGAUCCCCCGGCGCCCGGCGGCUCGAGCCCGGGUAAGUGUAAAUCGUCUGCAUGCCGCCGGGCGCCAUGCCUGCAGGUCGACUCUAGAAAACAUG”, the binding signal with PUM1 PUF domain R1-KIL was 2.59 log2 enrichment (interaction score).

Regarding “GGCUAGAACUAGUGGAUCCCCCGGCGCCCGGCGGCUCGAGCCCGGGUAAGUGUUAAUAGUCUGCAUGCCGCCGGGCGCCAUGCCUGCAGGUCGACUCUAGAAAACAUG”, the binding signal with PUM1 PUF domain R5-RQG was 5 log2 enrichment (interaction score).

As for “GGCUAGAACUAGUGGAUCCCCCGGCGCCCGGCGGCUCGAGCCCGGGUAAGUGUCAAUAGUCUGCAUGCCGCCGGGCGCCAUGCCUGCAGGUCGACUCUAGAAAACAUG”, the binding signal in the assay with PUM1 PUF domain R5-RCC is 4.34 log2 enrichment (interaction score); in the assay with PUM1 PUF domain R5-RQG, 5.03 log2 enrichment (interaction score).

Consider “GGCUAGAACUAGUGGAUCCCCCGGCGCCCGGCGGCUCGAGCCCGGGUAAGUGUGAAUAGUCUGCAUGCCGCCGGGCGCCAUGCCUGCAGGUCGACUCUAGAAAACAUG”, for which, in the assay with PUM1 PUF domain R5-RQG, the binding signal is 0.9 log2 enrichment (interaction score).

Values taken from paper PMC8384837, “Expanding the binding specificity for RNA recognition by a PUF domain”.
